# Source: PubChem BioAssay
# Mdm2-MdmX inh – inhibitors of human Mdm2/MdmX interaction. O15151+Q00987. SaOS-2 split-luciferase Mdm2/MdmX complementation, luminescence. inhibition, % at 8 µM. hit rate 3% among 330,000;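 active means inhibition of at least 50% at 8 µM in the primary screen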
# KLF5 inhibitor – suppresses KLF5 promoter-driven expression. DLD-1 KLF5 promoter-luciferase reporter, luminescence. inhibition, % at 5 µM. AID 1700. hit rate 0.23% among 290,000;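 active means inhibition above a per-plate limit of that plate's mean compound inhibition plus 3 SD, cut at about 60% in these data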;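 further: 0% = DMSO wells and 100% = LY294002 at 200 µM; higher means less KLF5 promoter-driven luciferase light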
# Jurkat NFkB inh – inhibitors of the PMA/ionomycin-induced NF-kB reporter in Jurkat cells; hit rate 0.53% among 330,000; inhibition, % at 4 µM; PMA/ionomycin-induced NF-kB luciferase reporter, luminescence; in the data active means inhibition above about 50%
# aSyn UTR inh – MLPCN primary screen, SNCA 5' untranslated region | alpha-synuclein 5'UTR reporter, inhibitor activity | inhibition, % (tested at 7.5 µM) | hit rate 0.82% among 300,000; in the data active means inhibition above about 60%;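 further: H4 neuroglioblastoma cells stably carrying SNCA 5'UTR luciferase fusion; 0% = DMSO wells and 100% = positive control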
# 697 NFkB inh – lowers PMA/ionomycin-induced NF-kB signal in 697 B cells; AID 435022; hit rate 0.33% among 330,000; inhibition, % at 4 µM; 697 B-cell NF-kB luciferase reporter, 16 h; in the data active means inhibition above about 35%
# Gli-Sufu antag – antagonists of Gli-Sufu signaling | Sufu-KO-LIGHT fibroblasts, Gli luciferase reporter luminescence | inhibition, % at 5 µM | hit rate 0.74% among 340,000;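 active means inhibition above about 55%, limit read from the data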;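 further: 0% = DMSO-treated cells and 100% = wells with medium but no cells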
# Mdm2 MdmX conf – human Mdm2/MdmX binding inhibition, confirmed | shares compounds with Mdm2-MdmX inh | luminescent assay | inhibition, % at 8 µM | hit rate 55% among 10,000 | AID 489028; in the data active means inhibition above about 40%
# FLuc counter – inhibits full-length luciferase, flagging false Mdm2/MdmX hits; shares compounds with Mdm2-MdmX inh; SaOS-2 full-length luciferase counterscreen, luminescence; inhibition, % at 8 µM; hit rate 77% among 6,200; AID 504607;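 active means mean inhibition at 8 µM reaching about 37%, which flags the compound as non-specific, limit read from the data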;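 further: p53-null SaOS-2 cells with luciferase driven by a doxycycline-inducible promoter; compound on cells about two nights before reading with doxycycline added after day one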
# Starred values were filed as active, the others as inactive; . = not tested or not shown. The list is not random: actives were taken first. Their share in the collection is about 4.1%.
SMILES,Mdm2-MdmX inh,KLF5 inhibitor,Jurkat NFkB inh,aSyn UTR inh,697 NFkB inh,Gli-Sufu antag,Mdm2 MdmX conf,FLuc counter
CCCCNC(=O)O/N=C(\N)CS(=O)(=O)C(C)(C)C,15,-2,6,-17,3,-15,.,.
O=C(Nc1nc(-c2ccccn2)cs1)c1ccc(S(=O)(=O)N2CCCCC2)cc1,88*,46,24,57,-27,.,90*,16
Cc1sc(N/N=C/c2cccnc2)nc1-c1ccccc1,59*,-16,-67,-20,-176,-5,62*,74*
CC(=O)N1CCC2(CC1)C/C(=N\NC(=S)Nc1ccccc1F)c1cc(O)ccc1O2,67*,6,-1,-12,29,8,32,96*
CCN(CC)c1ccc(/C=N/NC(=O)CNC(=O)C2COc3ccccc3O2)c(O)c1 (centres undefined),77*,60,36,55,-10,51,76*,22
O=C(NC(=S)Nc1ccc2c(c1)C(=O)c1ccccc1C2=O)c1ccc(F)cc1,69*,-63,-66,-141,-102,.,-69,.
CCNc1ccc(C(=O)NN=C2CCCC2)cc1[N+](=O)[O-],14,3,18,-11,7,8,.,.
CN(C)CCn1c(=O)n(C2CCCCC2)c(=O)c2c3c(sc21)CCCCC3,59*,.,6,-8,21,10,45*,65*
CCCCN1C(C)=CC(=C2C(=O)c3ccccc3C2=O)C=C1C,-9,-104,-132,46,-114,-42,.,.
COc1ccc(CCNC(=O)c2cc3c(=O)n4ccccc4nc3n(CCCN3CCOCC3)c2=N)cc1OC,10,18,11,-14,-12,28,.,.
CCC(C)Sc1ccc([C@@H]2[C@@H]3C(=O)N(CC)C(=O)[C@@H]3[C@]3(C(=O)OC)CCCCN23)cc1 (some centres undefined),32,.,-1,.,-6,-7,.,.
O=C(/C=C/c1ccc([N+](=O)[O-])cc1)N1CCN(S(=O)(=O)c2cccs2)CC1,13,-15,10,9,2,-6,.,.
CCCNC(=O)[C@H](Cc1c[nH]c2ccccc12)NC(=O)c1ccccc1Cl,-31,-32,-20,-40,8,-22,.,.
Cc1ccc(N(C(=O)Cn2nnc(-c3ccc(C)o3)n2)C(C(=O)NC2CCCC2)c2ccncc2)cc1 (centres undefined),55*,-16,4,-8,17,-20,21,.
C=CCN(C(=O)c1ccc2snnc2c1)c1ccccc1,15,0,-3,-4,-19,14,.,.
Cc1cc(/C=C2/C(=O)NN(c3ccccc3)C2=O)c(C)n1-c1cccc(O)c1,73*,-20,-40,-74,-92,6,72*,122*
CCOC(=O)c1c(C)[nH]c(C)c1S(=O)(=O)NCCc1ccco1,-19,-38,-1,-8,-19,-10,.,.
Cc1cc(SCC(=O)c2ccc(O)c(O)c2)n2nc(C)c(-c3ccccc3)c2n1,52*,22,20,2,0,10,57*,54*
C[C@H]1[C@H](C)CC[C@]2(C(=O)O)CC[C@]3(C)C(=CC[C@@H]4[C@@]5(C)CC[C@H](O)C(C)(C)[C@@H]5CC[C@]43C)[C@H]12,78*,.,-21,18,5,-3,15,.
Cc1cc(C(=O)CN2C(=O)C(=O)N(Cc3ccccc3)C2=O)c(C)n1-c1ccccc1F,52*,11,-7,12,-26,-3,51*,51*
CCN1C(=O)[C@H]2[C@@H](c3ccc(-c4ccc(Cl)c(Cl)c4)c(OC)c3)N3CCCC[C@@]3(C(=O)OC)[C@H]2C1=O,66*,.,5,.,7,-8,13,.
O=C(CN1C(=O)/C(=C/c2cccc(Br)c2)SC1=S)N1CCCC1,62*,-33,4,-4,3,6,76*,63*
CN(C)CCCN(C(=O)c1ccc(S(=O)(=O)N2CCc3ccccc3C2)cc1)c1nc2ccc(F)cc2s1,97*,-21,16,99*,-57,-3,26,.
O=C(Oc1c(Cl)cc(Cl)c2cccnc12)c1cccs1,76*,-10,5,17,-10,-1,57*,32
N#CC(c1ccc(O)cc1)N1CCN(C(C#N)c2ccc(O)cc2)CC1 (centres undefined),.,.,.,.,.,-29,.,.
SMILES,Mdm2-MdmX inh,KLF5 inhibitor,Jurkat NFkB inh,aSyn UTR inh,697 NFkB inh,Gli-Sufu antag,Mdm2 MdmX conf,FLuc counter
Cc1ccc(C(=O)c2c3ccc(C(F)(F)F)cc3[n+]([O-])n2CCCN)cc1,-9,.,25,-12,-22,10,.,.
COc1ccc(OC)c(/C=C/c2ccc3cccc(O)c3n2)c1,93*,-5,9,41,-24,.,38,.
CC(C)(C)c1ccc(-n2nc(C(N)=O)c(O)cc2=O)cc1,-17,8,-38,19,-13,48,.,.
CCOC(=S)SCC(=O)N1CCc2cc(OC)ccc2C1C1C(=O)CCCC1=O (centres undefined),13,-4,19,-9,11,-5,.,.
O=[N+]([O-])c1cc(/C=N/NC(=S)Nc2ccccc2Cl)ccc1Cl,59*,0,-11,.,21,8,21,.
CC(C)(C)c1cc(NCCCn2ccnc2)n2ncc(-c3ccccc3)c2n1,17,-129,-95,-149,-173,-76,.,.
COc1ccc(C(=O)/C=C/c2cn(CC(O)CN3CCN(C)CC3)c3ccccc23)cc1OC (centres undefined),50*,-53,19,-62,-10,3,25,.
CCN1CCN(c2ncnc3c2c(-c2ccccc2)cn3-c2ccc(F)cc2)CC1,36,-7,4,-19,-45,.,.,.
N/C(=N\OC(=O)c1ccc(F)cc1)c1ccc(Br)cc1,51*,9,-81,-143,-84,-54,-11,.
COC(=O)C1=C(C)N(Cc2ccccc2)C(=NCCc2c[nH]c3ccccc23)N[C@H]1c1cccc(C(F)(F)F)c1,100*,.,-3,.,-6,-15,41*,58*
COC(=O)c1ccc(OC(=O)CN2C(=O)c3ccccc3C2=O)cc1,34,-18,12,5,11,-3,.,.
Cc1cc(NC(=O)CN2C(=O)NC(c3ccccc3)(c3ccc(C)c(C)c3)C2=O)no1 (centres undefined),39,.,-7,.,13,-5,.,.
CC1=NN(c2ccc(C)cc2)C(=O)/C1=C/c1ccc(-c2cc([N+](=O)[O-])ccc2O)o1,67*,-34,-11,4,-20,-7,31,.
CN(NC(=O)c1ccc(Cl)cc1)c1nc(-c2ccccc2)nnc1C(F)(F)F,21,-28,-2,-5,3,0,.,.
COCCn1c(C)cc(C(=O)CSc2nnc3ccccn23)c1C,54*,-74,-18,55,-38,17,62*,113*
CC1CCCN(CCCNC(=O)c2ccc(CS(=O)(=O)Cc3cccc(Cl)c3)o2)C1 (centres undefined),15,-11,-9,0,12,18,.,.
